# In all, about 1,000 compounds went through this assay and about 700 (70%) were called active. So high a share suggests a set chosen from earlier hits. These entries were drawn from the full list. A number with no mark means an inactive call. Rule as the data show it: active = inhibition above about 50%; inactive = the rest.
# Test: CASP1-PYCARD signaling inhibition in yeast, confirmatory test, counterassay for NLRP3 inhibitor program, one-dose (AID 488784)
# Conditions: yeast expressing Caspase-1-ASC, luminescence counter screen; at 10 µM; hits give high values
row,Structure (SMILES),inhibition
1,Oc1ccc(Br)cc1/C=N/Nc1ccccn1,37.1%
2,CCSc1nc2sc3c(c2c(=O)n1-c1ccc(C)cc1)CCN(C)C3,33.2%
3,CCOC(=O)c1c(C)[nH]c(C(=O)COc2ccc3c(c2)OCO3)c1C,66.8% (active)
4,C[C@@H]1C[C@@H]2O[C@H]2/C=C\C=C\C(=O)Cc2c(Cl)c(O)cc(O)c2C(=O)O1,48.6%
5,CCCN(CC1CC1)C(=S)NC(=O)c1ccccc1Br,53.1% (active)
6,O=C(CSc1ccc(-c2ccc(-n3cccn3)cc2)nn1)Nc1ccc([N+](=O)[O-])cc1,11.2%
7,COc1ccccc1C(=O)Nc1ccc(NC(=O)c2ccco2)c(C)c1,47.5%
8,N#Cc1nc(Cc2ccccc2)oc1NCCc1ccccc1,56.8% (active)
9,CN=C1C=C/C(=N/N=c2\ccn(O)cc2C)C=C1C,53.3% (active)
10,Cc1c(C(=O)N2CCCc3ccccc32)oc2ccccc12,49.6%
11,Cc1ccc(OCc2nc(C#N)c(N3CCCC3)o2)cc1,71.8% (active)
12,O=C(Nc1ccc(Oc2ccccc2)cc1)c1ccco1,45.2%
13,CC(=O)[C@@]12O[C@@H]1C[C@H]1[C@@H]3CC[C@H]4C[C@@H](O)CC[C@]4(C)[C@H]3CC[C@@]12C,53% (active)
14,O=C1CSC(=S)N1c1ccc(O)cc1,79.7% (active)
15,Oc1c(Cl)cc(Cl)c(Cl)c1Cc1c(O)c(Cl)cc(Cl)c1Cl,99.3% (active)
16,Cc1ccc(OCc2nc3ccccc3n2C)cc1,76.5% (active)
17,Cc1ccnc(Nc2nc3ccccc3s2)n1,21.8%
18,O=C(NCc1ccc2c(c1)OCO2)c1c(O)nc2sccn2c1=O,36.7%
19,Nc1c(-c2cccc(Cl)c2)cnn1-c1cccc([N+](=O)[O-])c1,53% (active)
20,Cc1ccc(CSc2nsc(C)c2C#N)cc1,60% (active)
21,O=C(CC(O)(C(F)(F)F)C(F)(F)F)Nc1ccc(Cl)c(Cl)c1,99.2% (active)
22,CC(C)Sc1ncnc2c1cnn2-c1ccccc1,40.6%
23,CC1(C)CCSC(/C=C/c2ccccc2)=N1,91.5% (active)
24,Cc1ccc(-c2nn(C(C)(C)C)c3ncnc(N)c23)cc1,96.3% (active)
25,CCc1noc(C)c1C(=O)Nc1nc2ccc(OC)cc2s1,76.8% (active)
26,COc1ccccc1OCc1nc2ccccc2s1,48.7%

row,Structure (SMILES),inhibition
1,Cc1ccc(O)c(NC(=O)c2cc(-c3ccco3)on2)c1,61.9% (active)
2,CCCNc1ncnc2sc(C)c(C)c12,50.8% (active)
3,CN(C)c1ccnc2sc(C(=O)c3ccccc3)c(N)c12,70.2% (active)
4,O=C(Nc1ccc2oc(-c3ccccc3F)nc2c1)c1ccco1,72.2% (active)
5,O=[N+]([O-])c1cccc(/C=N/Nc2ncc(Br)cn2)c1,62.5% (active)
6,CC(C)n1c(COc2ccccc2)nc2ccccc21,59.4% (active)
7,Cc1ccc2cccc(S(=O)(=O)N3CCN(c4ccccc4F)CC3)c2n1,52.6% (active)
8,Cc1cccc(NC(=S)NC(=O)c2ccc(Br)o2)c1,76.2% (active)
9,CCN(CC)c1ccc(/C=N/Nc2nc(C)cc(C)n2)c(O)c1,55% (active)
10,Cn1c(=NC(=O)c2ccco2)sc2cccc(F)c21,25%
11,O=C(Nc1ccccc1Cl)/C(Cl)=C(\Cl)S(=O)c1ccccc1 (stereo unspecified),98.8% (active)
12,Cn1c(=O)c(C(=O)Nc2ncccn2)c(O)c2ccccc21,49.2%
13,O=[N+]([O-])c1c(NCCO)cc(Sc2nc3ccccc3s2)c2nonc12,65.5% (active)
14,O=C(COc1ccccc1F)Nc1nc(-c2ccccn2)cs1,65% (active)
15,Fc1ccccc1-c1cc2cc3c(cc2cn1)OCO3,51% (active)
16,O=C(Oc1c(-c2ccco2)oc2ccccc2c1=O)c1cccnc1,58.5% (active)
17,CC(C)C(=O)N1CCN(CCN=CC2=C(O)CC(c3ccco3)CC2=O)CC1 (stereo unspecified),55.2% (active)
18,Cc1cc(C)c(/C=C2\C(=O)Nc3ccccc32)[nH]1,40.2%
19,Cc1cc(C)nc(NC(=O)Nc2ccccc2C(F)(F)F)n1,55.5% (active)
20,COc1cc(N2C(=O)CSC2=S)cc(OC)c1OC,45.7%
21,Cc1cc(C(=O)COc2ccc(Br)cc2F)c(C)n1C1CC1,60.1% (active)
22,O=[N+]([O-])/C=C/c1ccc2c(ccn2Cc2ccccc2)c1,99.7% (active)
23,CCc1cc(C(=O)Nc2nnc(C3CC3)s2)sc1C,55.5% (active)
24,CC(=NCc1ccc2c(c1)OCO2)C1=C(O)c2ccccc2C1=O,60.2% (active)
25,O=C(CSc1ncnc2c1oc1ccccc12)NC1CCCC1,39.4%
